{"source": "PubChem BioAssay (NCI)", "note": "The panel holds about 83,000 compounds, 20% with a hit somewhere; the sample as a whole holds those more often.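 Activity criterion: percent growth below 10, measured after cells in 96-well plates were exposed to a single compound concentration for 48 hours.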 Calls of active or inactive are those of the source.", "data": [{"system": "MDA-MB-468 breast", "assay": "NCI-60 one-dose screen, 48 h (100 = growth as untreated, 0 = no growth, -100 = all killed)", "details": "10 µM unless noted", "values": [{"compound": "CNC(=O)c1cc(Oc2ccc(NC(=O)c3nc(S(C)(=O)=O)n(C)c3-c3ccc(F)cc3)cc2)ccn1", "growth": "79.1% (inactive)"}, {"compound": "COc1cc(-c2nn(-c3cccc(NC(=O)c4ccc(Cl)c(C(F)(F)F)c4)c3)cc2-c2ccncc2)ccc1Cl", "growth": "54.4% (inactive)"}, {"compound": "O=C1C(=O)c2c(ccc3ccccc23)-c2ccccc21", "growth": "-79.9% (active)"}]}]}
